The text below walks through data of PubChem BioAssay AID1438 (Sanford-Burnham Center for Chemical Genomics, 2008).

Structures are written as SMILES. In all, about 2,200 compounds went through this assay and about 45 (2%) were called active. The list is a sample of the results. Potency and affinity values are given separately. Values without a mark were called inactive. How the calls were made is not given here.

This experiment deals with Runt-related transcription factor 1 (Homo sapiens) + Core-binding factor subunit beta (Homo sapiens) (UniProt Q01196+Q13951). As to the kind of experiment: inhibitors of RUNX1 Runt–CBFb-SMMHC binding, biochemical, TR-FRET (AID 1438). The conditions noted are these: TR-FRET Runt domain–CBFb-SMMHC binding, at 20 µM, active compounds read high. Background: TR-FRET usually uses a lanthanide donor and a delayed reading to cut background.
Chain of Runt-related transcription factor 1 (Homo sapiens) + Core-binding factor subunit beta (Homo sapiens) (Q01196 whole entry, looked up, the tested form may be a part): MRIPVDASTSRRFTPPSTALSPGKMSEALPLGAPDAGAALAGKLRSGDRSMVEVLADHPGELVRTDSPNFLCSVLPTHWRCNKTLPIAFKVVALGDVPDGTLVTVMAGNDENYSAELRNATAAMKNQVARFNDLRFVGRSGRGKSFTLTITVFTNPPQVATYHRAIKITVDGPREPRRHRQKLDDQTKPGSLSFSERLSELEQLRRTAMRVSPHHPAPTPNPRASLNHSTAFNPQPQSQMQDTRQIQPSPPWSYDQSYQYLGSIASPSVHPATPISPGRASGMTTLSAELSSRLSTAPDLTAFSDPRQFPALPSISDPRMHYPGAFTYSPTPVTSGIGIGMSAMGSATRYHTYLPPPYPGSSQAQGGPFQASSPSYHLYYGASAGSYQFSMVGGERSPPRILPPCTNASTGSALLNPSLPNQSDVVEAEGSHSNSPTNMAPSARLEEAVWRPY
Chain of Runt-related transcription factor 1 (Homo sapiens) + Core-binding factor subunit beta (Homo sapiens) (Q13951 whole entry, looked up, the tested form may be a part): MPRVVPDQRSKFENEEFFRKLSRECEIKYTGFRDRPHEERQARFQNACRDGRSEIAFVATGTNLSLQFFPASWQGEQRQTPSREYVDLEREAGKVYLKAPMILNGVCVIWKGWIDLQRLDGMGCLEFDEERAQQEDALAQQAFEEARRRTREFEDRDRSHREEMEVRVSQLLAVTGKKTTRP
On to `CC(C)Cn1c(N)c(C(=O)NCc2cccs2)c2nc3ccccc3nc21`, for which the inhibition is 17%. The figure for `C=CCn1c(=N)c(C(=O)NCCCOC)cc2c(=O)n3cccc(C)c3nc21` is 2.9%; for `Cc1ccc2nc3c(cc(S(=O)(=O)c4ccccc4)c(=N)n3Cc3ccco3)c(=O)n2c1` it is -7.9%; for `CCOC(=O)c1cc2c(=O)n3ccccc3nc2n(Cc2ccco2)c1=NC(=O)c1cccc(OC)c1` it is -10.1%. On to `COc1ccc(C2C=C(c3ccccc3)Nc3ncnn32)cc1` (stereo unspecified), for which the inhibition is 30.8%. For the compound `CCCCn1c2nc3ccccc3nc2c2c(=N)oc(C)nc21`, the inhibition was 36.7%.

As to `Cc1ccc(C2C3=C(CC(C)(C)CC3=O)N(CCN3CCOCC3)C3=C2C(=O)CC(C)(C)C3)cc1`, the inhibition was 42.9%.

As for `COc1ccc(/C=C2/C(=O)ON=C2c2ccccc2)cc1OC`, the inhibition is -3.7%. Regarding `COCCCNC(=O)c1cc2c(=O)n3cc(C)ccc3nc2nc1NCC1CCCO1` (stereo unspecified), the inhibition was -2.6%. `Cc1cccn2c(=O)c3cc(C(N)=S)c(=N)n(CCCOC(C)C)c3nc12`: the inhibition was 63.5% (active).

As to `O=C(Nc1nc2c(s1)CN(Cc1ccccc1)CC2)C1CCC1`, the inhibition was 43%.

Consider `NS(=O)(=O)c1ccc(NC(=O)COC(=O)c2c3c(nc4ccccc24)/C(=C\c2ccc4c(c2)OCO4)CCC3)cc1`, for which the inhibition was -24.4%. Next, `Cc1cccn2c(=O)c3cc(S(=O)(=O)c4ccc(F)cc4)c(=N)n(Cc4ccco4)c3nc12`: -6.5%; `CN(C)c1cccc(C(=O)OCc2cc(=O)oc3cc(O)ccc23)c1`: 47.5%. On to `COCCCNC(=S)NCCCNc1nc2cc(C)cc(C)c2cc1C#N`, for which the inhibition was -6.6%. Regarding `O=C(c1ccccc1)c1cnc(Nc2ccc(Cl)c(Cl)c2)s1`, the inhibition was 29.7%. Take `CCC(C)(C)n1nnnc1C(c1cc2cc3c(cc2[nH]c1=O)OCO3)N1CCN(C)CC1` (stereo unspecified): the inhibition was 39.5%. With `CCOC(=O)C1=C(O)/C(=C/c2cn(CC(=O)N3CCCC3)c3ccccc23)SC1=Nc1ccccc1`, the inhibition was 4%. Take `Cc1ccc(/C=C/C(=O)Nc2cccc3ncccc23)o1`: the inhibition is 19.8%. Next, `Cc1cc(Nc2ccccc2)nc2cc(O)ccc12`: 15.5%; `O=c1[nH]c2ccccc2n2c(-c3ccccc3)nnc12`: 84.1% (active); `Cc1ccc2[nH]cc(C(=O)CN3CCC4(CC3)OCCO4)c2c1`: 2.6%. The figure for `Cc1ccc(C2C=C(c3ccccc3)Nc3nc(N4C(=O)CCC4=O)nn32)cc1` (stereo unspecified) is -11.2%; for `CCCN1C2CCCC1CC(NC(=S)Nc1ccc(OC)cc1)C2` (stereo unspecified) it is -12%. The figure for `Cc1cc(=O)oc2cc(OC(=O)c3cncc(Br)c3)ccc12` is -4.4%; for `CC(=O)N=c1c(C#N)cc2c(=O)n3cccc(C)c3nc2n1Cc1ccco1` it is -8.8%. Take `COCCn1c(=N)c(C(=O)NCCc2ccc(OC)cc2)cc2c(=O)n3cccc(C)c3nc21`: the inhibition is 23.3%. As to `COc1cc(N2C(=O)C=CC2=O)c(OC)cc1Cl`, the inhibition is -8.5%. Next, `COc1ccc(/C=C2\CCc3c2nc2ccccc2c3C(=O)O)cc1OC`: -11.1%; `CNC(=O)/C(C#N)=C/c1c(N(Cc2ccccc2)Cc2ccccc2)nc2c(C)cccn2c1=O`: -14.8%; `O=C(Cn1c2ccccc2c(=O)c2ccccc21)Nc1cccc(F)c1`: 39%. Consider `N=c1c(C(=O)NCc2ccc(F)cc2)cc2c(=O)n3ccccc3nc2n1CCCN1CCOCC1`, for which the inhibition was 38.7%. Consider `COc1ccc(CCn2c(=N)c(C(=O)NCc3ccco3)cc3c(=O)n4cccc(C)c4nc32)cc1`, for which the inhibition is 21.9%. The figure for `Cc1cc(N2C(=O)C=CC2=O)c([N+](=O)[O-])cc1C` is 52.7% (active); for `Cc1cccn2c(=O)c3cc(C(=O)NCc4ccco4)c(=N)n(CCc4ccccc4)c3nc12` it is -9.3%.

For `C=CCOc1ccc(C2C(C#N)=C(N)N(Nc3ccccc3)C3=C2C(=O)CCC3)cc1OC` (stereo unspecified), the inhibition is 32.3%.

With `CCc1cc2c(COC(=O)c3c(C)noc3C)cc(=O)oc2cc1O`, the inhibition is -33.2%. In the case of `Cc1ccc(S(=O)(=O)c2cc3c(=O)n4cccc(C)c4nc3n(Cc3ccco3)c2=N)cc1C`, the inhibition was 47.5%. In the case of `O=C(Nc1nccs1)c1ccccc1N=Cc1ccccc1`, the inhibition was 49.3%. For the compound `COc1ccc(C2c3ccc(O)cc3Oc3ncn(CC(C)C)c(=N)c32)cc1` (stereo unspecified), the inhibition was -6.8%. Next, `O=C(O)c1ccc(N=c2oc3cc(O)ccc3cc2C(=O)NCc2ccccc2)cc1`: -1.1%; `CNc1sc(C(=O)c2cccs2)c(N)c1-c1nc2ccccc2s1`: 35.8%. Take `CN1CCc2cc3c(c4c2[C@H]1[C@H](O)c1ccccc1-4)OCO3`: the inhibition is 18.4%. As to `COCCCNC(=O)c1cc2c(=O)n3cccc(C)c3nc2n(C(C)C)c1=N`, the inhibition was 1.4%.

On to `CCOC(=O)c1cc2c(=O)n3ccccc3nc2n(Cc2ccco2)c1=NC(=O)c1ccc(OC)cc1`, for which the inhibition is -16.9%. Next, `O=C(c1ccccc1)c1cc2ccc(O)cc2oc1=O`: -8.4%; `N#Cc1c(N)n(CCc2ccc(F)cc2)c2nc3ccccc3nc12`: 32%.

As to `Cc1ccccc1Oc1nc2c(C)cccn2c(=O)c1/C=C(\C#N)C(=O)NC1CCS(=O)(=O)C1` (stereo unspecified), the inhibition was -12.5%. As to `Cn1c(=O)nc2n(Cc3ccccc3)c3ccccc3cc-2c1=O`, the inhibition is 36.1%. As to `CC1(C)CC(=O)C2=C(C1)Nc1ccccc1NC2`, the inhibition was -9.5%. Next, `CCc1nnc(NC(=O)C2(C)COC(c3ccccc3)OC2)s1` (stereo unspecified): -7%; `COCCCNC(=O)c1c(N)n(-c2ccc(S(N)(=O)=O)cc2)c2nc3ccccc3nc12`: 43.4%. With `CCCCNC(=O)c1cc2c(=O)n3cccc(C)c3nc2n(Cc2ccccc2)c1=N`, the inhibition is 33.9%. `Cc1cccc(C)c1NC(=O)COC(=O)c1c2c(nc3ccccc13)/C(=C\c1ccc3c(c1)OCO3)CCC2`: the inhibition is 1.3%. Take `CC(=O)N1c2ccccc2C2(O)N=C(C)SC12` (stereo unspecified): the inhibition was 28.9%. Consider `COCCCn1c(=NC(=O)c2ccncc2)c(C#N)cc2c(=O)n3cccc(C)c3nc21`, for which the inhibition is 14%. Turning to `Cc1ccc(C2C3=C(CC(C)(C)CC3=O)Nc3[nH]c(=S)[nH]c(=O)c32)cc1` (stereo unspecified), the inhibition is 39.6%.

For `CCN1C=C(C(=O)OC)C(c2cccc(OC)c2OC)C(C(=O)OC)=C1`, the inhibition is -23.2%. Consider `Nc1c(C(=O)NCc2ccco2)c2nc3ccccc3nc2n1CCc1ccccc1`, for which the inhibition was 42.7%. Consider `Cn1c(C(=O)NCc2ccccn2)cc2c(=O)n3ccccc3nc21`, for which the inhibition was 11.6%. Take `COc1ccccc1NC(=O)c1cc2ccccc2o/c1=N\O`: the inhibition was 30.6%. As to `C=CCNc1nc(NCc2ccccc2)c(C#N)c2c1CN(C)CC2`, the inhibition is 31.3%.

Regarding `CC(=O)N=c1c(C#N)cc2c(=O)n3cccc(C)c3nc2n1CCCOC(C)C`, the inhibition was -10.3%. `Clc1ccc(C2=NN(c3ccccc3)C(c3ccco3)C2)cc1` (stereo unspecified): the inhibition was 37.8%. For the compound `COc1ccc(N2C3=C(C(=O)CC(C)(C)C3)C(c3cnn(C)c3)C3=C2CC(C)(C)CC3=O)cc1`, the inhibition is -7.6%.

As to `CCCCCCc1cc2cc(S(=O)(=O)c3ccc(Cl)cc3)c(=O)oc2cc1O`, the inhibition was 12.2%. As to `Cc1nc2c(c(=O)n1Cc1ccco1)c1nc3ccccc3nc1n2Cc1ccccc1`, the inhibition is 80.9% (active). As to `CN1CCN(Cc2c(O)ccc3cc(-c4ccccn4)c(=O)oc23)CC1`, the inhibition is -17.3%. For `CC(=O)c1c(N2CCN(C)CC2)nc(=S)n(Cc2ccccc2)c1C`, the inhibition is 15.7%. As for `CN(C)c1nc(-c2cccs2)cc(C(F)(F)F)c1C#N`, the inhibition is -6.2%.

On to `N#Cc1c(NCCO)nc(NCc2ccccc2)c2c1CCN(Cc1ccccc1)C2`, for which the inhibition was 48.5%.

As for `COCCOC(=O)C1=C(C)NC2=C(C(=O)CC(C)(C)C2)C1c1cccnc1` (stereo unspecified), the inhibition was 35.5%. Next, `N#C/C(=C(/O)CCCl)c1ccccn1`: -8%. Turning to `COCc1cc(=O)n2c([nH]c3ccccc32)c1C#N`, the inhibition is 38.4%. Regarding `COc1ccc(Br)cc1C1NC(=O)c2c(sc3c2CCN(C)C3)N1` (stereo unspecified), the inhibition was 15%. Take `CCN(CC)c1ccc(/C=N\NC(=O)c2cccc3cc[nH]c23)cc1`: the inhibition is 5.9%. Take `CC(C)OC(=O)c1c2nc3ccccc3nc2n2c1[nH]c(=O)c1ccccc12`: the inhibition is -203%. As for `CCOCCCn1c(=N)c(C(=O)NCc2ccc3c(c2)OCO3)cc2c(=O)n3cccc(C)c3nc21`, the inhibition is 1.9%. Take `N#Cc1c(N)[nH]c(=S)c(C#N)c1-c1ccccc1`: the inhibition is -64.2%. Consider `Cc1cc(=O)oc2c(CN3CC(C)OC(C)C3)c(O)c(Cl)cc12` (stereo unspecified), for which the inhibition is -12.9%. As to `N#Cc1cc2cc3c(cc2nc1NCCNC(=S)NCCCN1CCOCC1)OCO3`, the inhibition was -18.1%. `N=c1c(C(=O)NCc2ccc3c(c2)OCO3)cc2c(=O)n3ccccc3nc2n1Cc1cccnc1`: the inhibition was 48.7%. The figure for `Fc1ccc(CSc2nc3ncccc3[nH]2)cc1` is -9.6%. The figure for `Cc1ccccc1-n1c(=O)c(C#N)cc2c(=O)n3ccccc3nc21` is 23.6%; for `CCOC(=O)Cc1csc(/N=C/c2c(O)n(-c3ccc(C)c(C)c3)c(=O)c3ccccc23)n1` it is 5%.

On to `COc1cc2cc(C(=O)N3CCN(Cc4ccc5c(c4)OCO5)CC3)c(=O)oc2cc1OC`, for which the inhibition was -6.8%. Regarding `O=C(COC(=O)COc1ccccc1[N+](=O)[O-])NC1CCCC1`, the inhibition is -6%.

In the case of `Cc1c2c(n3c(nc4ccccc43)c1C#N)N(CCN(C)C)CC2`, the inhibition was -12.2%. As to `COC(=O)Cc1c(C)c2cc(Cl)c(OC(=O)c3ccco3)cc2oc1=O`, the inhibition is 19.4%. For `CCN1CCc2c(C#N)c(N3CCOCC3)nc(NCc3ccccc3)c2C1`, the inhibition was 35.4%. In the case of `COc1ccc(C2C3=C(CC(C)(C)CC3=O)Nc3c2c(=O)[nH]c2nc(C)nn32)cc1` (stereo unspecified), the inhibition was 17.2%.

As a reminder, the inhibition is the drop in the measured response relative to a control, in per cent.
